Assay results from the supplement of paper PMC7411054.
Structures can show the parent of a compound that is named as a salt.

Legend:
Settings in all cases: treatment time: 24 h
[1] = system: WPMY1-GM130-SQSTM1; test: lowest phenotypically active concentration; higher = less potent
Summary of the method: (§1)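 Two criteria together defined phenotypic activity: deviation and reproducibility. Deviation meant ≥3 of 4 wells beyond the 95th percentile of Euclidean distances in solvent control wells, and reproducibility meant a median replicate Pearson correlation above the 95th percentile of non-replicates. Wells had been treated for 24 h at 0.3, 1, 3 or 9 µM in fifteen gene-edited A549, HepG2 and WPMY1 reporter lines before live imaging.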

[2] = system: A549-ACTB-RAB5A; test: phenotypically active (imaging signature differs from DMSO and reproducible) at any of 0.3-9 uM (binary (1 = active, 0 = inactive)); higher = active
Summary of the method: as §1

[3] = system: A549-CANX-COX4; test: as above
Summary of the method: as §1

[4] = system: A549-GM130-SQSTM1; test: as above
Summary of the method: as §1

[5] = system: A549-TP53BP1-CLTA; test: as above
Summary of the method: as §1

[6] = system: A549-TUBA1B-RELA; test: as above
Summary of the method: as §1

[7] = system: HepG2-ACTB-RAB5A; test: as above
Summary of the method: as §1

[8] = system: HepG2-CANX-COX4; test: as above
Summary of the method: as §1

[9] = system: HepG2-GM130-SQSTM1; test: as above
Summary of the method: as §1

[10] = system: HepG2-TP53BP1-CLTA; test: as above
Summary of the method: as §1

[11] = system: HepG2-TUBA1B-RELA; test: as above
Summary of the method: as §1

[12] = system: WPMY1-ACTB-RAB5A; test: as above
Summary of the method: as §1

[13] = system: WPMY1-CANX-COX4; test: as above
Summary of the method: as §1

[14] = system: WPMY1-GM130-SQSTM1; test: as above
Summary of the method: as §1

[15] = system: WPMY1-TP53BP1-CLTA; test: as above
Summary of the method: as §1

[16] = system: WPMY1-TUBA1B-RELA; test: as above
Summary of the method: as §1

[17] = system: WPMY1-ACTB-RAB5A; test: lowest phenotypically active concentration; higher = less potent
Summary of the method: as §1

[18] = system: WPMY1-CANX-COX4; test: as above
Summary of the method: as §1

[19] = system: WPMY1-TUBA1B-RELA; test: as above
Summary of the method: as §1

C#CCN[C@@H]1CCc2ccccc21 [rasagiline]
9 µM: lowest phenotypically active concentration [1]
inactive: phenotypically active [2] 0 | phenotypically active [3] 0 | phenotypically active [4] 0 | phenotypically active [5] 0 | phenotypically active [6] 0 | phenotypically active [7] 0 | phenotypically active [8] 0 | phenotypically active [9] 0 | phenotypically active [12] 0 | phenotypically active [13] 0 | phenotypically active [16] 0
active: phenotypically active [10] 1 | phenotypically active [11] 1 | phenotypically active [14] 1 | phenotypically active [15] 1

O=C1CCc2ccc(OCCCCN3CCN(c4cccc(Cl)c4Cl)CC3)cc2N1 [aripiprazole]
≤ 0.3 µM: lowest phenotypically active concentration [1]
active: phenotypically active [14] 1
inactive: phenotypically active [2] 0 | phenotypically active [3] 0 | phenotypically active [4] 0 | phenotypically active [5] 0 | phenotypically active [6] 0 | phenotypically active [7] 0 | phenotypically active [8] 0 | phenotypically active [9] 0 | phenotypically active [10] 0 | phenotypically active [11] 0 | phenotypically active [12] 0 | phenotypically active [13] 0 | phenotypically active [15] 0 | phenotypically active [16] 0

CC(C)C(=O)Nc1ccc([N+](=O)[O-])c(C(F)(F)F)c1 [flutamide]
9 µM: lowest phenotypically active concentration [1]
inactive: phenotypically active [2] 0 | phenotypically active [3] 0 | phenotypically active [4] 0 | phenotypically active [5] 0 | phenotypically active [6] 0 | phenotypically active [7] 0 | phenotypically active [8] 0 | phenotypically active [9] 0 | phenotypically active [10] 0 | phenotypically active [11] 0 | phenotypically active [12] 0 | phenotypically active [13] 0 | phenotypically active [15] 0 | phenotypically active [16] 0
active: phenotypically active [14] 1

COc1ccc(-c2ccc3cc(C(=O)O)ccc3c2)cc1C12CC3CC(CC(C3)C1)C2 [Adapalene]
active: phenotypically active [14] 1
1 µM: lowest phenotypically active concentration [1]
inactive: phenotypically active [2] 0 | phenotypically active [3] 0 | phenotypically active [4] 0 | phenotypically active [5] 0 | phenotypically active [6] 0 | phenotypically active [7] 0 | phenotypically active [8] 0 | phenotypically active [9] 0 | phenotypically active [10] 0 | phenotypically active [11] 0 | phenotypically active [12] 0 | phenotypically active [13] 0 | phenotypically active [15] 0 | phenotypically active [16] 0

NCCCCNS(=O)(=O)c1ccc2c(Cl)cccc2c1 [W-13 hydrochloride]
inactive: phenotypically active [2] 0 | phenotypically active [3] 0 | phenotypically active [4] 0 | phenotypically active [5] 0 | phenotypically active [6] 0 | phenotypically active [7] 0 | phenotypically active [8] 0 | phenotypically active [9] 0 | phenotypically active [10] 0 | phenotypically active [11] 0 | phenotypically active [15] 0
active: phenotypically active [12] 1 | phenotypically active [13] 1 | phenotypically active [14] 1 | phenotypically active [16] 1
9 µM: lowest phenotypically active concentration [17] | lowest phenotypically active concentration [18] | lowest phenotypically active concentration [1] | lowest phenotypically active concentration [19]
